High-throughput results deposited in PubChem BioAssay by Broad Institute.
STAT3 binder – STAT3 binders, primary screen, biochemical, small molecule microarray, single point, set 2; calls only; Signal transducer and activator of transcription 3 (Homo sapiens), P40763; hit rate 0.2% among 17,000; His-STAT3 binding, anti-His fluorescence;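 active = compounds whose four printed spots each show fluorescence over background unusually high for their array block, chance value under 7%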
Target sequence (P40763 whole entry, looked up): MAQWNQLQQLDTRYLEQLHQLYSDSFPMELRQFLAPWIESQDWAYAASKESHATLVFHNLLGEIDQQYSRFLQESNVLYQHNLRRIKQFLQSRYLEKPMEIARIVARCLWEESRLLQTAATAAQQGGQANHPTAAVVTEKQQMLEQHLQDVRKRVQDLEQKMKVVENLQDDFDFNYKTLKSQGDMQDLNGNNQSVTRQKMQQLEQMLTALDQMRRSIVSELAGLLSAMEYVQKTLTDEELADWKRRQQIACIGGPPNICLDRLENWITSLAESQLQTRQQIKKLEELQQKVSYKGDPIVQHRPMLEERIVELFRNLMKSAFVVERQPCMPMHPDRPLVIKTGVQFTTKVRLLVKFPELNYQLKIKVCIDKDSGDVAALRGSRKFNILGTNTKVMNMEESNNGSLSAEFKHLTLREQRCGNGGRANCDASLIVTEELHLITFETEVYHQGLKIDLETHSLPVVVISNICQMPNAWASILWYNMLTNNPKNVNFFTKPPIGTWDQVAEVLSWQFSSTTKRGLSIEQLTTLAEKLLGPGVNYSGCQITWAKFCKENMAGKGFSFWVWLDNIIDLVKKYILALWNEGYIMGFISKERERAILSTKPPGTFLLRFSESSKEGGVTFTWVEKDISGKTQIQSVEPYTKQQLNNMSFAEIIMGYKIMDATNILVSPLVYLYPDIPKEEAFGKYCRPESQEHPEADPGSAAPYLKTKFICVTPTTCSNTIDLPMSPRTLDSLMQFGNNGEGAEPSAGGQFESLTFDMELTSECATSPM
Myc binder – binders of human c-Myc, primary screen, biochemical, small molecule microarray, anti-His fluorescence | Myc proto-oncogene protein (Homo sapiens), P01106 | His-c-Myc binding | hit rate 1.5% among 17,000 | calls only;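 active = spot fluorescence over background with P-value below 7% in all four replicate spots, showing protein binding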;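 note: score is binary with 100 for all four spots passing and 0 otherwise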
NFkB SMM – binders of NF-kB p50 subunit, primary screen, biochemical, small molecule microarray, anti-His fluorescence; Nuclear factor NF-kappa-B p105 subunit (Homo sapiens), P19838; anti-His fluorescence binding; calls only; hit rate 1.3% among 17,000;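 active = spot fluorescence over background significantly raised, with a chance value under 7% in all four replicate spots of the compound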;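 note: probe protein is his-tagged human p50 processed subunit at 1 µg/ml; raw spot fluorescence signals with no normalization applied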
p53 mut binder – binders of human mutant p53, primary screen, biochemical, small molecule microarray, anti-GST fluorescence; calls only; AID 624136, 2012; hit rate 0.4% among 17,000; mutant tumor protein p53 (GST-tagged), Homo sapiens; small molecule microarray binding;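 active = compounds whose four printed spots each glow above background more than chance allows, each with a p-value under 7%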
p53 PUMA act – mutant p53 pathway re-activators, primary screen, cell-based, SW480, luciferase, single point, HTS | activation, % at 9.98 µM | hit rate 1.5% among 28,000 | SW480 PUMA-promoter luciferase, p53 mutant reactivation; in the data active = activation above about 52%
An asterisk follows results filed as active; i = inactive; . = not tested or not shown; + = active, no number. In the library only some 2.6% were active in any assay of this set; here they are far more common.

SMILES	STAT3 binder	Myc binder	NFkB SMM	p53 mut binder	p53 PUMA act
CCn1c(SCC(=O)N2CCc3ccccc32)nnc1-c1ccc([N+](=O)[O-])cc1	.	.	.	.	-17.7
O=C(CNC(=O)c1cn(-c2ccccc2)nc1-c1ccccc1)c1ccccc1	i	i	i	i	121.2*
Cc1noc(C)c1S(=O)(=O)N(C)C[C@@H]1OCCCC[C@H](C)Oc2ccc(NC(=O)NC(C)C)cc2C(=O)N([C@@H](C)CO)C[C@H]1C	i	i	i	i	-6.2
Cc1cc(=O)oc2cc(NC(=S)NCc3cccnc3)ccc12	.	.	.	.	74.8*
CCCc1ccc(-c2cc(C(=O)NCc3cccnc3)c3ccccc3n2)cc1	.	.	.	.	105.5*
COc1ccc(NC(=O)C(C)Oc2ccccc2)c([N+](=O)[O-])c1 (centres undefined)	.	.	.	.	86.2*
Cc1ccc2c(C)c(C(=O)Nc3sc4c(c3C(=O)NCc3ccco3)CCC4)oc2c1	.	.	.	.	7.7
COc1ccccc1NC(=O)COc1ccc(Cl)cc1CO	i	i	i	i	62.9*
C[C@H]1CCCCO[C@H](CN(C)Cc2ccncc2)[C@@H](C)CN([C@@H](C)CO)C(=O)c2cc(NC(=O)Nc3ccccc3)ccc2O1	i	i	i	i	-2.3
Cc1ccc(-c2nc3ccccc3s2)cc1NC(=O)COc1ccccc1	i	i	i	i	54.4*
COC(=O)CCSc1nc(SC)nc2sc3c(c12)CC(C)(C)OC3	i	i	i	i	-0.9
COc1ccc(NC(=O)COc2ccccc2)c([N+](=O)[O-])c1	.	.	.	.	71.7*
Cc1ccccc1OCC(=O)Nc1cccc(-c2nc3ccccc3s2)c1	i	i	i	i	78.8*
CCC(=O)Nc1ccc(Cl)c(NC(=O)COc2ccc(Br)cc2)c1	.	.	.	.	17.9
C[C@H](CO)N1C[C@H](C)[C@@H](CN(C)C(=O)CCC(F)(F)F)OCCCC[C@H](C)Oc2ccc(NS(C)(=O)=O)cc2C1=O	i	+	+	i	7.9
COc1ccc(-c2nc3cc(C(C)C)ccc3o2)cc1NC(=O)COc1ccccc1C	.	.	.	.	-7.9
Cc1ccc(NC(=O)CCCOc2ccccc2)c([N+](=O)[O-])c1	.	.	.	.	79.1*
C[C@H]1CCCCO[C@H](CN(C)C(=O)c2ccccc2)[C@@H](C)CN([C@@H](C)CO)C(=O)c2cc(NC(=O)Nc3ccc4c(c3)OCO4)ccc2O1	i	i	i	+	-24.5
O=C(COc1cccc(C(F)(F)F)c1)NCc1cccnc1	.	.	.	.	18.0
C[C@]12CCC(=O)C=C1CC[C@@H]1C2CC[C@@]2(C)C1CC[C@@H]2C(=O)CO (some centres undefined)	i	i	i	+	-10.7
O=C1O[C@H](c2ccccc2)[C@H](c2ccccc2)N2[C@H]1[C@@H](C(=O)N1CCCCCCC1)[C@]1(C(=O)Nc3ccc(C#CC4(O)CCCCCC4)cc31)[C@H]2c1ccc(O)cc1	i	i	i	i	.
C[C@@H]1CN([C@H](C)CO)C(=O)c2cc(NC(=O)Nc3ccc4c(c3)OCO4)ccc2O[C@@H](C)CCCCO[C@@H]1CN(C)C(=O)c1ccccc1	i	i	i	i	1.1
Cc1noc(C)c1S(=O)(=O)N(C)C[C@@H]1OCCCC[C@H](C)Oc2ccc(NC(=O)NC(C)C)cc2C(=O)N([C@H](C)CO)C[C@H]1C	i	+	+	i	1.0
O=c1c(-c2ccc(O)cc2)coc2cc(OC3OC(CO)C(O)C(O)C3O)cc(O)c12 (centres undefined)	i	i	i	i	89.7*
CCc1ccc(OCC(=O)Nc2ccccc2C#N)cc1	.	.	.	.	64.3*
SMILES	STAT3 binder	Myc binder	NFkB SMM	p53 mut binder	p53 PUMA act
Cc1ccccc1OCC(=O)NC(=S)Nc1ccccc1-c1nc2ccccc2s1	.	.	.	.	1.7
CC(C)NC(=O)Nc1ccc2c(c1)C(=O)N([C@H](C)CO)C[C@H](C)[C@H](CN(C)S(=O)(=O)c1ccccc1)OCCCC[C@@H](C)O2	i	i	i	i	-10.1
CC(=O)c1ccc(NC(=O)Cn2cnc3c(sc4nc5c(cc43)COC(C)(C)C5)c2=O)cc1	i	i	i	i	73.5*
C[C@H]1CCCCO[C@@H](CN(C)Cc2ccccc2)[C@@H](C)CN([C@@H](C)CO)C(=O)c2cc(NC(=O)Nc3ccc4c(c3)OCO4)ccc2O1	i	i	i	i	-29.4
Cc1cccc(OCC(=O)Nc2cccc(-c3nc4ccccc4s3)c2)c1C	.	.	.	.	95.1*
CCCCCCCCCC(O)CC(O)CC(O)CC1CC=CC(=O)O1 (centres undefined)	i	i	i	i	-2.3
COc1ccc(-c2nc3ccccc3s2)cc1NC(=O)COc1cccc(C)c1	.	.	.	.	66.1*
CC1(C)CC(=O)c2c(O)cc(OCC(=O)c3ccccc3)cc2O1	i	i	i	i	62.3*
Cc1ccc(-c2nnc(SCc3ccccc3C#N)n2-c2ccccc2)cc1Cl	.	.	.	.	83.9*
[N-]=[N+]=NCc1ccccc1C[C@@]1(C(=O)N2CCCCC2)N=C(c2ccc(OCCCO)cc2)O[C@@H]1c1ccccc1	+	i	i	i	.
